# About 8,800 targets were measured; listed, in parts, are those with a hit and a random draw of the rest. About 0.5% of all pairs of compound and target were hits. Values without a mark were called inactive.
# Assays:
# Test in all cases: log2 fold change, soluble protein after heating vs DMSO (PISA); higher = thermal stabilisation; K562 lysate, 10 uM; active = over 0.2 and 3.5 SD of the protein, either way, in both replicates (recomputed)
# [1] = compound: C#Cc1cccc(Nc2ncnc3cc(OCCOC)c(OCCOC)cc23)c1 [erlotinib]
# How it was run: (§1)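 Soluble protein was defined as the supernatant remaining after 21,000xg for 90 min, following pooling of heated aliquots and adjustment to 0.5% NP-40 at 4°C. Before that, crude K562 extract at 1 mg/mL protein in PBS pH 7.4 with 1 mM MgCl2 was treated with 10 μM compound for 30 min and heated for 3 min across 48°C-58°C. Quantification used TMTpro 16plex LC-MS/MS with channel sums equalised, and values are log-two fold changes in thermal stability relative to solvent controls from duplicates.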
# [2] = compound: C/C(=N\NC(=O)C1=CC(=CC=C1)S(=O)(=O)N2CCOCC2)/C3=C(C=CC(=C3)Cl)O
# How it was run: as §1
# [3] = compound: C1=CC(=CC=C1C2=NC3=C(N2)C=C(C=C3)C(=O)N)OC4=CC=C(C=C4)Cl
# How it was run: as §1
# [4] = compound: C1=CC2=C(C=CC(=C2)/C=C\3/C(=O)NC(=NCC4=CC=CS4)S3)N=C1
# How it was run: as §1
# [5] = compound: C1=CC2=NC=CN=C2C=C1/C=C/3\C(=O)NC(=O)S3
# How it was run: as §1
# [6] = compound: C1=CC=C(C=C1)C2=NC(=C(N2)C3=CC=NC=C3)C4=CC(=C(C=C4)Cl)O
# How it was run: as §1
# [7] = compound: C1=CC=C2C(=C1)C3=NNC4=CC=CC(=C43)C2=O
# How it was run: as §1
# [8] = compound: C1CCN(C1)C(=O)NC2=CC=CC(=C2)NC3=NC=C(C(=N3)NCCC4=CN=CN4)Br
# How it was run: as §1
# [9] = compound: C1CN(CCC1(CC2=CC=C(C=C2)Cl)N)C3=NC=NC4=C3C=CN4
# How it was run: as §1
# [10] = compound: C1COCCN1CCN2C3=CC=CC=C3N=C2NC(=O)C4=CC(=CC=C4)[N+](=O)[O-] [IRAK-1-4 Inhibitor I]
# How it was run: as §1
# Sequence of UniProt Q9Y448 (Q9Y448 whole entry, looked up): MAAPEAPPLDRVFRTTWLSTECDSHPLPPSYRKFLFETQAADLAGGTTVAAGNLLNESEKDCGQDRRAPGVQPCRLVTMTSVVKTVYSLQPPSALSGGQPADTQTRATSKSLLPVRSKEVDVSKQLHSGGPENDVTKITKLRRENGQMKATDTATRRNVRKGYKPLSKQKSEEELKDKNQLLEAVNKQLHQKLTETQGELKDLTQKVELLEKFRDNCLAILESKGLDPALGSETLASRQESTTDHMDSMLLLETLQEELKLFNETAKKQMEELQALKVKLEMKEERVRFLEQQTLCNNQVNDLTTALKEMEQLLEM
# Sequence of UniProt Q8N3R9 (Q8N3R9 whole entry, looked up): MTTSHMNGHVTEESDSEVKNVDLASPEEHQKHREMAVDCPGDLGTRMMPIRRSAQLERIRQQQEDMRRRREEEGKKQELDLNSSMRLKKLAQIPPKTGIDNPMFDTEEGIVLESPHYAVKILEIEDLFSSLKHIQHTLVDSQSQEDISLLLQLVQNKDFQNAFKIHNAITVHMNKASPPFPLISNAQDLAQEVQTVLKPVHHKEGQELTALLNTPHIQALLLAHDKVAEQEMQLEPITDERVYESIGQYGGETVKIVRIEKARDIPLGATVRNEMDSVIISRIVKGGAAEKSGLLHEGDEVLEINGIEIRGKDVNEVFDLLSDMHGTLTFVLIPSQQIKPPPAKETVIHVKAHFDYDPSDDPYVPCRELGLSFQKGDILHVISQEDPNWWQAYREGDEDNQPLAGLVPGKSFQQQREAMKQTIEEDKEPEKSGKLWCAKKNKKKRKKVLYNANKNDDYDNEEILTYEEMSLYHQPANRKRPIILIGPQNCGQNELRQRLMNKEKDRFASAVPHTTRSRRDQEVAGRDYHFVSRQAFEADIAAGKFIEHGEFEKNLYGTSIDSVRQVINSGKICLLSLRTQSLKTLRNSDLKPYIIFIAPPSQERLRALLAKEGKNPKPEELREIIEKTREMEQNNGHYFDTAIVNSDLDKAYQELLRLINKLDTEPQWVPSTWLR
# Sequence of UniProt Q07866 (Q07866 whole entry, looked up): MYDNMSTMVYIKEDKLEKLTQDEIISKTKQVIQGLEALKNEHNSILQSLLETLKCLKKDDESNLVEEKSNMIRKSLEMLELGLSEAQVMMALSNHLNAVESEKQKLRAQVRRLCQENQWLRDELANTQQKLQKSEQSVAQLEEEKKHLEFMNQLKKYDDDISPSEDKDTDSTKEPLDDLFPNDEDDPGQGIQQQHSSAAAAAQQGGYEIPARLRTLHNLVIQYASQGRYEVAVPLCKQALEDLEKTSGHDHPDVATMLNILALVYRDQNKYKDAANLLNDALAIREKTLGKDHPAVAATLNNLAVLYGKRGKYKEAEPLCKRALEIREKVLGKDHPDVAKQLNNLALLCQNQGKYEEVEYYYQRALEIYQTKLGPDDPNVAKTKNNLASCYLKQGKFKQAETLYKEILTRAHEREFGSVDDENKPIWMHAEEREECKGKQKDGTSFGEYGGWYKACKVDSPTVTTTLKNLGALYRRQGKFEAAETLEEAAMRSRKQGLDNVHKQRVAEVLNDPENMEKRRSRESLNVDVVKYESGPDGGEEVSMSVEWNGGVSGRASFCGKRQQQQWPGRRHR
# Sequence of UniProt Q8WVR3 (Q8WVR3 whole entry, looked up): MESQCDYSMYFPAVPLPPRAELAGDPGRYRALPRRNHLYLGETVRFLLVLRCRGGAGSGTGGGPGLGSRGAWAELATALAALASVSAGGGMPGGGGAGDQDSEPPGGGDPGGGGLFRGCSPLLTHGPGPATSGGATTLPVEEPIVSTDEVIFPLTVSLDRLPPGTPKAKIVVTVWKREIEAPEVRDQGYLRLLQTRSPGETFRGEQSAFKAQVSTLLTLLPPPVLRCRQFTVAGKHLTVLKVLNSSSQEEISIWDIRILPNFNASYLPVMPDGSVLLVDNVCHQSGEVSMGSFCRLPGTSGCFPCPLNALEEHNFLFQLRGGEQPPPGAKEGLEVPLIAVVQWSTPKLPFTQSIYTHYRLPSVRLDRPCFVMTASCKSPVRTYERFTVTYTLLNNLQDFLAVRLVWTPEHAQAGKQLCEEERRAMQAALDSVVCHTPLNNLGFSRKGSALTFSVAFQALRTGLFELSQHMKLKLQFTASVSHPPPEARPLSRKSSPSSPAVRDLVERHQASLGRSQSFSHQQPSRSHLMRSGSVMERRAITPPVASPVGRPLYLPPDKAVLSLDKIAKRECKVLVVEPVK
# Sequence of UniProt Q9NX58 (Q9NX58 whole entry, looked up): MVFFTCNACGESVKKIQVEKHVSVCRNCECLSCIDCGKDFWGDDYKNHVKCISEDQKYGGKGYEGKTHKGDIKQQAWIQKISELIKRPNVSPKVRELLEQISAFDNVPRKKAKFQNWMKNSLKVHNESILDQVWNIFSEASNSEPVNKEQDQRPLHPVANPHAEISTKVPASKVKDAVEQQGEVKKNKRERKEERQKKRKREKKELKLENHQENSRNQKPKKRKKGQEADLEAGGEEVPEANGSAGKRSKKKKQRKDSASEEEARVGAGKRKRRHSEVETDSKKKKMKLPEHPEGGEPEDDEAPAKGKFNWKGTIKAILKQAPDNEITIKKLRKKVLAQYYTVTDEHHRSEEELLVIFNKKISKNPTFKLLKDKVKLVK
# Sequence of UniProt Q9NZL9 (Q9NZL9 whole entry, looked up): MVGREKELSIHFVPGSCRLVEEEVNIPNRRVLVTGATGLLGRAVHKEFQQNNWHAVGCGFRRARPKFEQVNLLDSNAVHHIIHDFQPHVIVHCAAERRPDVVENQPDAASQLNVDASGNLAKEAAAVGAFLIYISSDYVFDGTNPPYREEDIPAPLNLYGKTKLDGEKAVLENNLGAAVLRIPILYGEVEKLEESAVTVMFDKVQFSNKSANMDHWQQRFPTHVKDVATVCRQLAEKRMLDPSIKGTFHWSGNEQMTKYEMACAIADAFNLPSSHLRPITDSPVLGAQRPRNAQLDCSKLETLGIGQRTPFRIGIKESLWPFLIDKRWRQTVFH
# Sequence of UniProt P48449 (P48449 whole entry, looked up): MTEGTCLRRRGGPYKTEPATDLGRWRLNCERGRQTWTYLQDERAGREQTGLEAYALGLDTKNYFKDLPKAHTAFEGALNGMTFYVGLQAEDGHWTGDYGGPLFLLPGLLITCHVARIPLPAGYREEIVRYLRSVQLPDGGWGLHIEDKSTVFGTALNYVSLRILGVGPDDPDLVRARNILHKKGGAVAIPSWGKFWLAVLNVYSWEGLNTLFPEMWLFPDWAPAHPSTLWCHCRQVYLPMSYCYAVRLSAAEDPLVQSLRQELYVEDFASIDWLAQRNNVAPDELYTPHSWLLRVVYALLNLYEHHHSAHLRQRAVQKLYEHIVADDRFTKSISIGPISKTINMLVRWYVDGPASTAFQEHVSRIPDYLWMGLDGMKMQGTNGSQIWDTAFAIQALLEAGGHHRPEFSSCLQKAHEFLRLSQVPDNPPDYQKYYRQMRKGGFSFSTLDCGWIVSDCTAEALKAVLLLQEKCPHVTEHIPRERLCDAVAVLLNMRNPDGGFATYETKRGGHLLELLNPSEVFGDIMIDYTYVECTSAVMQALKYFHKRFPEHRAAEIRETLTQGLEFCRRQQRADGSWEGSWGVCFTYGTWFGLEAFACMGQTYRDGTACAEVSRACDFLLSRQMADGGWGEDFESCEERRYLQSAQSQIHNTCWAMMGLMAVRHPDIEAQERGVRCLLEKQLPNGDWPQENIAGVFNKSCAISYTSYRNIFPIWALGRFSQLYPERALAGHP
# Sequence of UniProt Q96RQ3 (Q96RQ3 whole entry, looked up): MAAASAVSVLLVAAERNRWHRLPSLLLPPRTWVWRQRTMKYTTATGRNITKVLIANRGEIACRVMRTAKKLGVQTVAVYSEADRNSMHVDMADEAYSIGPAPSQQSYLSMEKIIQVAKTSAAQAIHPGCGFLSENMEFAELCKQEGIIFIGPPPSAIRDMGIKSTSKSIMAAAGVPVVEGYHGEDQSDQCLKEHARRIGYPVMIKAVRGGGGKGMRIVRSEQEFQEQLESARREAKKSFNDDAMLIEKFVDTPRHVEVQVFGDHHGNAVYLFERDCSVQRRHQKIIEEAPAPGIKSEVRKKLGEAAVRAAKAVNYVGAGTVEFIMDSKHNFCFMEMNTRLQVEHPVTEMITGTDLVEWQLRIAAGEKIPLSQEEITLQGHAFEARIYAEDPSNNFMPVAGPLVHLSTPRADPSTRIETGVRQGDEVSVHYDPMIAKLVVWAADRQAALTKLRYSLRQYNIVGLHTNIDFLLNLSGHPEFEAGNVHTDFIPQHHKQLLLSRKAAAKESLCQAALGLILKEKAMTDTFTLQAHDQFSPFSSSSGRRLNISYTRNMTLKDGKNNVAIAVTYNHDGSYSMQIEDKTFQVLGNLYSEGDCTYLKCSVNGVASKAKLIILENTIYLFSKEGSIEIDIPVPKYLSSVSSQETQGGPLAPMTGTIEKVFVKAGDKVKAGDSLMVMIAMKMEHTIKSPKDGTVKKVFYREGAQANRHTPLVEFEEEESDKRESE
# Sequence of UniProt A9UHW6 (A9UHW6 whole entry, looked up): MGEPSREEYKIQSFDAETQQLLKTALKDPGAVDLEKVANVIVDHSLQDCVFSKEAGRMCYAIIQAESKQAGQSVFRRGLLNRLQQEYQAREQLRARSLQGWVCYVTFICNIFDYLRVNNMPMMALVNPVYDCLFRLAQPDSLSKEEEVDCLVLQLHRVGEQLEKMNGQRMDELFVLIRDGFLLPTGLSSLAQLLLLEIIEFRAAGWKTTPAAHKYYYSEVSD
# Sequence of UniProt Q13601 (Q13601 whole entry, looked up): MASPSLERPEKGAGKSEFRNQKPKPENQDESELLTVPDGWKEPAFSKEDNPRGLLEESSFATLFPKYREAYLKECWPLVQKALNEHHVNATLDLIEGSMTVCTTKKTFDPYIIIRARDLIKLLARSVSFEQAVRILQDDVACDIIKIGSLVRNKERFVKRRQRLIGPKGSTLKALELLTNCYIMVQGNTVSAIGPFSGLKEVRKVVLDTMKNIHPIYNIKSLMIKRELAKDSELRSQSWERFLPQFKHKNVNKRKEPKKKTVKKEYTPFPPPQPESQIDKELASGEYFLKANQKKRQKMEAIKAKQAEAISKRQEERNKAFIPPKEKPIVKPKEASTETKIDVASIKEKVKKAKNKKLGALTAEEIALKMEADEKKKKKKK
Target,log2 fold change [1],log2 fold change [2],log2 fold change [3],log2 fold change [4],log2 fold change [5],log2 fold change [6],log2 fold change [7],log2 fold change [8],log2 fold change [9],log2 fold change [10]
MAPK9 (UniProt P45984),-0.001,0.017,-0.018,-0.015,0.014,0.068,0.393 (active),0.061,-0.032,-0.014
MRPL46 (UniProt Q9H2W6),-0.027,-0.01,-0.039,-0.124,-0.069,0.023,0.089,-0.009,-0.064,0.035
LYAR (UniProt Q9NX58),-0.007,-0.004,0,-0.007,-0.011,0.046,0.018,0.007,-0.003,-0.018
LIMK2 isoform 3 (UniProt P53671),-0.013,-0.038,-0.048,0.062,0.053,0.016,0.003,-0.002,0.001,-0.031
MCCC1 (UniProt Q96RQ3),0.037,-0.028,0.048,-0.052,0.025,-0.029,-0.085,-0.022,0.077,-0.008
MINDY1 isoform 3 (UniProt Q8N5J2),0.052,-0.006,0.048,-0.031,0.245,0.053,0.056,-0.082,-0.066,-0.02
MPP5 (UniProt Q8N3R9),0.039,-0.009,0.027,-0.016,0.038,0.01,-0.038,-0.028,-0.013,0.085
KIF11 (UniProt P52732),-0.014,0.012,-0.016,-0.004,-0.004,-0.004,-0.023,-0.005,-0.013,-0.033
MED17 (UniProt Q9NVC6),-0.017,0.062,0.019,0.065,-0.017,0.014,-0.055,-0.007,-0.03,-0.012
MRPL12 (UniProt P52815),0.046,-0.02,-0.013,0.041,-0.015,-0.015,0.014,-0.007,0.077,-0.029
MAPKAPK5 (UniProt Q8IW41),-0.058,-0.045,0.016,0.12,0.007,-0.024,0.276 (active),0.035,0.031,-0.049
LSS (UniProt P48449),-0.023,0.057,0.001,0.053,-0.005,0.037,-0.006,-0.094,0.019,0
MAP11 (UniProt Q8WVR3),0.013,-0.018,-0.009,0.006,0.061,-0.004,0.064,-0.135,0.02,-0.02
MCU (UniProt Q8NE86),0.045,-0.028,-0.09,0.02,0.057,-0.035,0.084,0.055,0.015,0.064
LTN1 isoform 3 (UniProt O94822),0.028,0.021,-0.065,-0.005,0.003,-0.022,-0.045,-0.019,0.023,0.006
KNSTRN (UniProt Q9Y448),-0.007,-0.003,-0.018,0.006,-0.018,0.015,0.012,0.036,-0.061,-0.039
MGAT5 (UniProt Q09328),0.037,0.03,0.087,0.044,0.078,-0.003,0.132,-0.03,0.066,-0.05
MIF4GD isoform 3 (UniProt A9UHW6),-0.006,0.041,0.03,0.028,-0.073,0.039,-0.03,-0.052,0.051,-0.04
LPIN1 isoform 7 (UniProt Q14693),0.047,-0.046,0.027,0.003,0.003,0.011,-0.006,0.038,0.132,0.034
MECR (UniProt Q9BV79),-0.019,0.027,-0.005,-0.028,0.012,-0.038,-0.035,-0.053,0.079,0.025
MARK2 (UniProt E9PC69),0.095,0.132,0.026,0.056,-0.017,0.024,-0.246,-0.18,-0.084,-0.076
MAP4 (UniProt E7EVA0),0.056,0.01,0.113,0.045,-0.072,-0.004,-0.076,0.071,0.061,0.037
LPCAT1 (UniProt Q8NF37),0.056,-0.052,-0.057,0.054,0.062,-0.09,-0.014,-0.007,-0.025,0.04
MAT2B (UniProt Q9NZL9),-0.009,-0.004,-0.033,-0.014,-0.006,-0.01,0.036,0.015,-0.004,0.017
KIF2A isoform 4 (UniProt O00139),-0.008,0.02,-0.014,-0.007,-0.037,0.001,-0.022,-0.02,-0.041,-0.026
MAPK14 isoform 2 (UniProt Q16539),-0.004,0.011,-0.049,0.016,0.017,0.633,-0.045,-0.02,0.059,-0.015
KRR1 (UniProt Q13601),0.016,-0.232,-0.007,-0.019,0.009,-0.01,0.045,-0.032,0.06,-0.069
KIF26A (UniProt Q9ULI4),0.117,-0.053,-0.089,0.012,-0.022,-0.019,0.159,0.108,0.249,0.093
KLC1 isoform 6 (UniProt Q07866),-0.02,-0.023,0.002,0,-0.033,0.002,-0.007,-0.027,-0.01,0.011

# — the supplement of paper PMC10849652
